According to PubChem BioAssay AID1159580 (chemical genetic matrix, 2015):
The campaign covered roughly 5,500 compounds. About 2,000 (36%) were called active. About 18% were inconclusive and are not listed. The list shows a part of the results. Unmarked numbers belong to inactive results. Rule as the data show it: active = normalized growth mostly below about 0.91 (no sharp cut-off); inconclusive = no clear call, values can overlap the other calls; inactive = mostly above about 0.92.

Test: chemical genetic growth profiling, strain panel (AID 1159580);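 also: tested at 20 µM; growth read once vehicle control cultures reached saturation at 30 °C; 1 = growth at the plate median or of vehicle wells; lower values mean less growth of the strain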
Conditions: S. cerevisiae deletion strains, growth OD
[1] = locus YAL013W, strain DEP1, hits give low values
[2] = locus YBR229C, strain ROT2, hits give low values
[3] = locus YCL061C, strain MRC1, hits give low values
[4] = locus YDL101C, strain DUN1, hits give low values
[5] = locus YDL134C, strain PPH21, hits give low values
[6] = locus YDR150W, strain NUM1, hits give low values
[7] = locus YEL061C, strain CIN8, hits give low values
[8] = locus YGR078C, strain PAC10, hits give low values
[9] = locus YHR030C, strain SLT2, hits give low values
[10] = locus YHR087W, strain rtc3, hits give low values
[11] = locus YJL187C, strain SWE1, hits give low values
[12] = locus YJR043C, strain POL32, hits give low values
[13] = locus YJR075W, strain HOC1, hits give low values
[14] = locus YKL190W, strain CNB1, hits give low values
[15] = locus YLR039C, strain RIC1, hits give low values
[16] = locus YLR058C, strain SHM2 (second series), hits give low values
[17] = locus YLR085C, strain ARP6, hits give low values
[18] = locus YLR262C, strain YPT6, hits give low values
[19] = locus YML094W, strain GIM5, hits give low values
[20] = locus YMR219W, strain ESC1, hits give low values
[21] = locus YMR263W, strain SAP30, hits give low values
[22] = locus YNL153C, strain GIM3, hits give low values
[23] = locus YNL298W, strain CLA4 (second series), hits give low values
[24] = locus YNL322C, strain KRE1, hits give low values
[25] = locus YNR030W, strain Alg12, hits give low values
[26] = locus YPL055C, strain LGE1, hits give low values
[27] = locus YPL241C, strain CIN2, hits give low values
[28] = locus YPR135W, strain CTF4, hits give low values

S=C1NCN(CCN2CCCC2)CN1
normalized growth [1]: 1
normalized growth [2]: 0.996
normalized growth [3]: 0.988
normalized growth [4]: 0.984
normalized growth [5]: 0.975
normalized growth [6]: 0.96
normalized growth [7]: 1.03
normalized growth [8]: 0.997
normalized growth [9]: 1.04
normalized growth [10]: 1.04
normalized growth [11]: 1.01
normalized growth [12]: 0.986
normalized growth [13]: 0.997
normalized growth [14]: 0.977
normalized growth [15]: 0.991
normalized growth [16]: 1.01
normalized growth [17]: 0.98
normalized growth [18]: 0.972
normalized growth [19]: 1
normalized growth [20]: 1.01
normalized growth [21]: 1
normalized growth [22]: 0.993
normalized growth [23]: 0.987
normalized growth [24]: 0.995
normalized growth [25]: 0.994
normalized growth [26]: 1.01
normalized growth [27]: 0.973
normalized growth [28]: 0.962

Cn1c2c(c(=O)n(C)c1=O)CN(CCCCCCO)CN2
normalized growth [1]: 1
normalized growth [2]: 1.01
normalized growth [3]: 1.01
normalized growth [4]: 1
normalized growth [5]: 1.02
normalized growth [6]: 0.982
normalized growth [7]: 1.01
normalized growth [8]: 0.999
normalized growth [9]: 1.07
normalized growth [10]: 1
normalized growth [12]: 0.99
normalized growth [13]: 1.01
normalized growth [14]: 0.994
normalized growth [15]: 1.02
normalized growth [16]: 1
normalized growth [17]: 1.1
normalized growth [18]: 1.03
normalized growth [19]: 1.05
normalized growth [20]: 1
normalized growth [21]: 1
normalized growth (locus YMR307W, strain GAS1, hits give low values): 1.04
normalized growth (locus YNL128W, strain TEP1, hits give low values): 1.01
normalized growth [22]: 0.999
normalized growth [23]: 1.1
normalized growth [24]: 0.998
normalized growth [25]: 1.04
normalized growth [26]: 1.02
normalized growth [27]: 1.05
normalized growth [28]: 1.02

CCCCCCCCCCCCN1CNC(=S)NC1
normalized growth [1]: 0.804 (active)
normalized growth [2]: 0.81 (active)
normalized growth [3]: 0.68 (active)
normalized growth [4]: 0.652 (active)
normalized growth [5]: 0.451 (active)
normalized growth [6]: 0.846
normalized growth [7]: 0.441 (active)
normalized growth [8]: 0.813 (active)
normalized growth [9]: 0.291 (active)
normalized growth [10]: 0.767 (active)
normalized growth [11]: 0.688 (active)
normalized growth [12]: 0.727 (active)
normalized growth [13]: 0.858 (active)
normalized growth [14]: 0.515 (active)
normalized growth [15]: 0.985
normalized growth [16]: 0.988
normalized growth [17]: 0.141 (active)
normalized growth [18]: 1.01
normalized growth [19]: 0.513 (active)
normalized growth [20]: 0.786 (active)
normalized growth [21]: 0.782 (active)
normalized growth [22]: 0.801 (active)
normalized growth [23]: 0.325 (active)
normalized growth [24]: 0.956
normalized growth [25]: 0.419 (active)
normalized growth (locus YOL006C, strain TOP1, hits give low values): 0.123 (active)
normalized growth [26]: 0.541 (active)
normalized growth [27]: 0.484 (active)
normalized growth [28]: 0.382 (active)
